AT treatment – qHTS Assay for Identifying a Potential Treatment of Ataxia-Telangiectasia; AID 485349, 2010; Potency, µM (titrated, usually from 57.5 µM), inactives show at the highest dose activation, hits mostly activators; F2112 A-T fibroblasts, KAP-1 phosphorylation AlphaLISA; neocarzinostatin DNA damage 30 min before lysis; 320,000 compounds, 0.19% hits; active = well fitted activation curve with a large enough effect; inconclusive = small, poorly fitted or top-dose-only effect; inactive = no such curve, though single readings can be large or run the other way; note: potency is the fitted concentration of half-maximal effect; % of control where 0% means no effect; nearly all actives have a fitted effect of over 45% in size
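ATM-like activity read as KAP-1 phosphorylation via AlphaLISA donor/acceptor antibody pairs after lysis and 6 hr at 25C. Cells were ATM-null patient fibroblasts (F2112, hTERT), dosed 60 min, then exposed to the DSB inducer NCS for 30 min.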
TRPML1 inh – qHTS for Inhibitors of the Human Mucolipin Transient Receptor Potential 1 (TRPML1); Mucolipin-1 (Homo sapiens), Q9GZU1; TRPML1-inducible cells, Ca2+ dye fluorescence, FDSS; stronger effect = lower value; inhibition of EC80 agonist-evoked calcium signal; activity change, negative = inhibition, % (test concentration not listed); 390,000 compounds, 0.02% hits; in the data active = activity change below about -50%; inconclusive = between about -30% and that limit;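 note: stimulus is agonist 54-4 at its EC80 concentration; % is set by controls: 0 for no effect and ±100 for the full control effect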
Target sequence (Q9GZU1 whole entry, looked up): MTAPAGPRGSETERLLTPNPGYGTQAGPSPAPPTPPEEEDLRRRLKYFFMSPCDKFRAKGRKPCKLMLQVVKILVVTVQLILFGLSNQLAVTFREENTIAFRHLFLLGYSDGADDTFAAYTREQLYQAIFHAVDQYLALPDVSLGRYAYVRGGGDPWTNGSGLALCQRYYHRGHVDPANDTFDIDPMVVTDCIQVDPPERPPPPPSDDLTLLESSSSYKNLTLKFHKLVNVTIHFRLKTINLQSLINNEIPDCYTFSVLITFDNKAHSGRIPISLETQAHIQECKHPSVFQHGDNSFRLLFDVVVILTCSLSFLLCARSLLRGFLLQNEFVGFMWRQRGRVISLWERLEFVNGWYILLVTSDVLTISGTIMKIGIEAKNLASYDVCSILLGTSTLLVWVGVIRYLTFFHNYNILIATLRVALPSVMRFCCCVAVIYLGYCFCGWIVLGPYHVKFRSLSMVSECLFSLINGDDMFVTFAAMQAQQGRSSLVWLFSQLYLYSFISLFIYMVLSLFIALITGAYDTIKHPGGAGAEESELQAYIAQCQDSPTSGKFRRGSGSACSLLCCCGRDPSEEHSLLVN
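TRPML1-DL cells, Tet-induced overnight (~16 h, 37 °C) at 1,500 cells/well, were loaded with Ca8 no-wash dye plus quencher for 45-90 min at room temperature. Compounds were pinned during FDSS kinetic reading; agonist 54-4 at EC80 (4 uM final) then added.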
TRPML1 agonist – qHTS for Agonists of the Human Mucolipin Transient Receptor Potential 1 (TRPML1) | Mucolipin-1 (Homo sapiens), Q9GZU1 | activation, % (no concentration beside the values) | 410,000 compounds, 0.12% hits | TRPML1-expressing cells, Ca2+ dye fluorescence, FDSS; in the data active = activation above about 50%; inconclusive = mostly about 30% to 49%; note: 0% is about no effect
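In this qHTS format, compounds were pin-transferred onto Ca8-dye-loaded TRPML1-DL cells induced with Tet overnight, and intracellular Ca2+ fluorescence was recorded kinetically for 110 s after a 10 s baseline. A subsequent 4uM final 54-4 (EC80) addition followed by a second 110 s read served as the antagonist phase.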
TRPV1 potentiator – HTS Assay for Compounds that Act as Potentiators of the Vanilloid Receptor 1; Transient receptor potential cation channel subfamily V member 1 (Homo sapiens), Q8NER1; TRPV1-expressing cells, Fluo-8 calcium influx, capsaicin EC20 potentiation; potentiation, % at 8.33 µM; 320,000 compounds, 0.02% hits; AID 540277, 2011; in the data active = potentiation above about 80%; inconclusive = between about 30% and that limit; note: 0% is about no effect
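Fluo-8 calcium influx in TRPV1-expressing cells, kinetic read (ex 480/em 520 nm). Compound added and read 3 min for agonist activity, followed by capsaicin at EC20 final and 2 min further read for enhancement.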
TRPV1 agonist – HTS Assay for Compounds that Act as Agonists of the Vanilloid Receptor 1 | Transient receptor potential cation channel subfamily V member 1 (Homo sapiens), Q8NER1 | TRPV1-expressing cells, Fluo-8 calcium influx, agonist mode | activation, % at 8.33 µM | 320,000 compounds, 0.19% hits; in the data active = activation above about 80%; inconclusive = between about 30% and that limit; note: 0% is about no effect
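Cells expressing TRPV1 were dye-loaded with Fluo-8 and read kinetically: 10 s baseline, 3 min after compound (agonist portion), then 2 min after EC20 capsaicin (allosteric enhancer portion). Calcium-bound dye fluorescence at 480/520 nm.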
An asterisk follows results filed as active; ? = inconclusive; nt = no result shown; ! = a repeat was not active. Shown are actives, neighbours in structure and some others; about 0.41% of the full set was active somewhere.

SMILES	AT treatment	TRPML1 inh	TRPML1 agonist	TRPV1 potentiator	TRPV1 agonist
O=C(Nc1ccc(Br)cn1)c1ccc(Cl)s1	0%	5	0	12	99*
O=S(=O)(Nc1cc2nc3ccccc3nc2n1Cc1ccccc1)c1ccc(Cl)cc1	25µM*	4	17	5	16
O=C(NCCC1=CCCCC1)c1ccc(Cl)c(S(=O)(=O)N2CCCCC2)c1	4%	-14	0	-1	?
Cc1cc(C)cc(NC(=O)c2sc3nc(-c4cc5ccccc5oc4=O)[nH]c(=O)c3c2C)c1	nt	-50*	0	nt	nt
COCCCNC1=C(Cl)C(=O)c2ccccc2C1=O	-9%	38	1	9	-1
CCOC(=O)N1CCN(c2nc(N(c3ccccc3)c3ccccc3)nc(-n3ccnc3)n2)CC1	10µM*	nt	nt	-14	?
O=c1[nH]cnc2n[nH]nc12	nt	nt	0	nt	nt
Cc1c(CCO)sc[n+]1CC(=O)c1ccccc1	nt	nt	0	nt	nt
COc1ccc(C(=O)/C=C/c2ccc(N(C)C)cc2)c(OC)c1	37%	-20	128*	-4	?
Cn1c(=O)c2cc(NC(=O)Cc3ccccc3F)ccc2n1-c1ccc(C(C)(C)C)cc1	nt	nt	63*	nt	nt
CCc1ccc(NC(=O)Nc2ccc3c(c2)N(C)C(=O)CS3)cc1	13%	5	-1	-7	88*
OCCCNc1nc(-c2ccccc2)c2cc(Br)ccc2n1	40µM*	32	2	-23	?
COc1ccc(-c2cn3c4c(sc3n2)CCCC4)cc1	nt	-2	0	-18	81*
Cc1cc(C)c(O)c(NC(=S)NC(=O)Cc2ccccc2)c1	0%	12	10	5	81*
COc1ccc(CC(=O)Nc2cccc(SC)c2)cc1OC	4%	3	1	-8	101*
O=C(N/N=C/c1ccsc1)c1ccccn1	2%	?	0	-26	27
CC(=O)c1cccc(OCC(O)CNCC2COc3ccccc3O2)c1 (centres undefined)	50µM*	5	0	-24	6
CC(C)[C@H]1COCCS(=O)(=O)N1Cc1cccc([N+](=O)[O-])c1	nt	nt	-1	nt	nt
COc1ccc(CC(=O)Nc2ccc(S(=O)(=O)N3CCCCC3)cc2)cc1OC	5%	-3	-1	-12	88*
CCCC(O)(c1ccc(CC)cc1)C(CN1CCOCC1)c1ccccc1 (centres undefined)	32µM*	8	0	-8	?
CCNC(=O)COc1ccc(/C=C2\COc3ccccc3C2=O)cc1OC	25µM*	-2	3	?	-2
CC(C)(C)n1ncc2c(=O)n(Cc3ccc(F)c(C(F)(F)F)c3)cnc21	nt	4	1	nt	nt
O=C(NC(CC1CCCCC1)C(=O)O)c1ccccc1 (centres undefined)	25µM*	7	0	3	-9
c1ccc2c(c1)sc[n+]2CCC1CCCCC1	nt	nt	0	nt	nt
CCCCN(CC)CCCNC(=O)c1cn(CC(C)C)c(=O)c2c1c1ccccc1n2C	25µM*	14	0	-3	-1
SMILES	AT treatment	TRPML1 inh	TRPML1 agonist	TRPV1 potentiator	TRPV1 agonist
CCN(C(=O)c1cc2c(=O)n3cccc(C)c3nc2n1CCCOC)C1CCCCC1	35µM*	-11	0	-17	?
CCCOc1ccc(C(=O)Nc2cccnc2)cc1	5%	29	0	0	?
CC(C)CN(CC(C)C)c1ccc(/C=C/c2nc3ccccc3s2)cc1	nt	nt	2	nt	nt
O=C1c2cccc([N+](=O)[O-])c2C(=O)N1CCO	-2%	-4	2	15	2
Cc1ccc(N2CCN(C(=O)N3CCOCC3)CC2)c(C)c1	6%	-10	1	-8	83*
COc1cc2c(NC3CCN(C)CC3)nc(N3CCCN(C)CC3)nc2cc1OCCCCN	nt	nt	0	nt	nt
CN1CCN(CC#CCC(O)(c2ccccc2)c2ccccc2)CC1	40µM*	-3	0	10	2
O=C(Nc1ccc(F)cc1)c1cc(S(=O)(=O)N2CCOCC2)cs1	8%	3	0	-7	?
CCn1cc(Cl)c(C(=O)Nc2nc3ccccc3n2CCN2CCCCC2)n1	13µM*	1	-1	nt	nt
COc1ccc(S(=O)(=O)N2CCc3cc4c(cc3C2C)OCCCO4)cc1 (centres undefined)	-2%	-51*	1	0	6
OC(C1=C/C(=C\c2ccncc2)c2ccccc21)c1ccncc1 (centres undefined)	nt	nt	0	nt	nt
N#C/C(=C\c1ccc(O)cc1)c1nc2ccccc2o1	6%	-20	9	12	?
N#Cc1c(-c2cccc(Cl)c2)[nH]c(=S)[nH]c1=O	0%	-9	0	3	2
CC(=O)Nc1ccc(/C=C/c2nc3ccccc3s2)cc1	nt	nt	4	nt	nt
C1=CN2CC=Cc3cc(/C=C/c4ccnc5ccccc45)cc(c32)C1	nt	nt	14	nt	nt
CC(=O)c1ccc(N2CCN(C(=O)Nc3ccc(Cl)cc3)CC2)cc1	-2%	12	-2	-18	84*
COc1ccc(Br)cc1/C=N/n1c(-c2ccccc2)n[nH]c1=S	1%	8	1	80*	-6
CCC(C)Sc1ccc(-c2nc3ccc(C)cn3c2NC2CCCCC2)cc1 (centres undefined)	36%	68	0	-7	29
COc1ccc(CNC(=O)COC(=O)/C=C/c2cccc(Br)c2)cc1OC	11%	-4	1	?	87*
Cc1nc2ccc(C(=O)OC(C)C(=O)c3c(C)[nH]c4ccccc34)cc2nc1C (centres undefined)	nt	nt	-1	nt	nt
CCc1nc(-c2ccc(-c3ccc(OC)cc3)nc2OC)no1	14%	43	1	10	-6
Fc1ccc(N2N=C(c3cccs3)CC2c2ccccc2)cc1 (centres undefined)	22µM*	-6	2	-4	9
CN(C)c1ccc(/C=C/c2sc3ccccc3[n+]2CCCCI)cc1	nt	nt	0	nt	nt
COc1cc(/C=C2\C=Cc3ccccc32)ccc1N(C)C	nt	nt	-1	nt	nt
